# Assay outcomes deposited in PubChem BioAssay by several laboratories.
# HIF-2a block: HIF-2a reporter inhibitors, primary screen, luminescence, 786-0 RCC cells. 786-0 RCC cells HIF-2a reporter, luciferase luminescence, overnight. inhibition, % at 18.8 µM. actives 0.72% (n = 360,000);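 active = inhibition of the luminescence signal of 40% or more relative to plate controls, in a single-dose primary screen at 18.75 µM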
# CF NFkB block: inhibitors of PAF-induced NF-kB signaling, primary screen, cell-based, GFP fluorescence, uHTS; KKLEB NF-kB-GFP reporter, GFP fluorescence overnight; inhibition, % at 5 µM; actives 0.86% (n = 360,000);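 active = at least 50% inhibition at 5 µM, scaled per plate between neutral and stimulator controls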;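 note: PAF is a Pseudomonas aeruginosa culture filtrate used as stimulus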
# Peg3 promoter: Peg3 promoter-driven luciferase inhibitors, primary screen, cell-based, HeLa, luciferase luminescence; HeLa PEG-Prom luciferase reporter, overnight; inhibition, % at 20 µM; actives 1.7% (n = 360,000); AID 588405, 2011;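 active = inhibition of at least 50% at 20 µM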
# KKLEB tox: cytotoxicity in KKLEB CF airway cells, primary screen, cytotoxicity control for CF NF-kB inhibitor project, cell-based, uHTS, fluorescence assay plates; KKLEB CF airway cells viability, ATPlite luminescence, overnight; active compounds read low; cells stimulated with P. aeruginosa culture filtrate; activity change (cytotoxicity), % at 5 µM; actives 0.36% (n = 360,000);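 active = corrected activity change at or below -50% at 5 µM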
# ABHD5 PLIN5 PPI: ABHD5-PLIN5 interaction inhibitors, primary screen, cell lysate, split luciferase complementation, luminescence; actives 0.78% (n = 360,000); Perilipin-5 (Homo sapiens) + 1-acylglycerol-3-phosphate O-acyltransferase ABHD5 (Homo …; Split G. princeps luciferase complementation, 4 h; inhibition, % at 4 µM;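 active = inhibition above the mean inhibition across every tested compound plus 3 SD, cut at about 22% in these data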
# MITF TRPM1 inh: inhibitors of MITF-dependent TRPM1 promoter reporter, primary screen, cell-based, SK-MEL-5, single point, luciferase | inhibition, % at 12.5 µM | SK-MEL-5 TRPM1 promoter luciferase, 24 h | actives 0.83% (n = 330,000) | AID 488899, 2010;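 active = mean inhibition across replicates of 60% or more, whatever share of single replicates reaches that level; inconclusive = some that reach 60%, reason not given; inactive = mean inhibition across replicates below 60%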
# A number is an active result; - = inactive; ? = inconclusive; . = no result shown. The list is not random: actives were taken first. Their share in the collection is about 3%.
SMILES,HIF-2a block,CF NFkB block,Peg3 promoter,KKLEB tox,ABHD5 PLIN5 PPI,MITF TRPM1 inh
Cc1cccc(NC(=O)c2nc[nH]c2C(=O)NC2CCN(C(=O)OC(C)(C)C)CC2)c1,-,-,61,-,-,-
CC(C)Nc1nnc(SCC(=O)Nc2ccc3c(c2)C(=O)c2ccccc2C3=O)s1,-,-,87.3,-,-,-
Cc1csc(NC(=O)NCC2CCCC(CNC(=O)Nc3nc(C)cs3)C2)n1 (stereo unspecified),-,-,-,-,-,-
CC(C)(C)NC(=O)C[C@H]1C[C@H](C(=O)N2CCOCC2)[C@@]2(CCC3CCCC3)c3[nH]c4cc(-c5ccco5)ccc4c3CCN2C1=O,-,-,-,-,32,-
O=C1NC2=C(C(=O)CCC2)C(c2ccc(OC(F)F)cc2)N1 (stereo unspecified),-,-,-,-,-,.
Cc1cc(N2C(=O)C=CC2=O)c([N+](=O)[O-])cc1C,51,66,105,-,33,-
Nc1ccc(C(=O)c2cccs2)cn1,-,-,-,-,-,-
CC(=NNC(=S)SCc1ccccc1)c1ccccn1,-,-,94,-,-,-
COc1ccccc1-c1sc2ccccc2c1-c1ccc(OCCN2CCCCC2)cc1,-,-,91.3,-,-,-
O=C(Oc1cccc(OC(=O)c2ccco2)c1)c1ccco1,-,-,-,-,-,-
Fc1ccccc1COc1ccc(Br)cc1CNCc1cccnc1,-,-,-,-,-,-
CCOC(=O)C1CCN(c2ccccc2CN2CCN(c3ccccc3OCC)CC2)CC1,-,-,92,-,-,-
COc1ccc(/C=C/C(=O)c2ccccc2O)cc1,-,-,-,-,-,-
Cc1noc(C)c1NC(=O)Nc1ccc2c(c1)C(=O)N([C@H](C)CO)C[C@H](C)[C@@H](CN(C)S(=O)(=O)c1c(C)noc1C)O2,-,-,-,-,-,-
O=C(c1cc(-c2cccs2)on1)N1CCN(C(c2ccccc2)c2ccccc2)CC1,-,-,-,-,-,68
Cc1cccc(NC2=C/C(=N/S(=O)(=O)c3cccs3)c3ccccc3C2=O)c1,-,93,-,-65,-,102
CCOC(=O)/C(C#N)=C\c1cccnc1,-,-,-,-,-,-
O=C(Cn1cncn1)c1ccccc1Br,-,-,-,-,-,-
O=C(NC1CCCCC1)C(c1ccncc1)N(C(=O)c1csnn1)c1ccc(F)cc1 (stereo unspecified),-,-,-,-,-,-
O=C(/C(=C/O)N=Nc1ccccc1)c1ccc(Cl)cc1,-,63,-,-,-,-
COc1ccc(N(C(C)=O)c2nc3ccccc3[nH]2)cc1,-,-,-,-,-,-
NC(Cc1ccc(Cl)cc1)c1csc(NC(=O)NCCc2ccccc2)n1 (stereo unspecified),-,-,96,-,-,.
COc1cccc2c1C(=O)c1c(O)c3c(c(O)c1C2=O)C[C@](O)(C(C)=O)C[C@H]3O[C@@H]1C[C@@H](N)[C@@H](O)[C@@H](C)O1,-,65,105,-,-,88
CCN(CC)CCNC(=O)c1c(C)n(-c2ccccc2)c2cc(Br)c(OC)cc12,-,-,65,-,-,74
